DRD3 antagonist – antagonists of human D3 dopamine receptor; actives 2.5% (n = 360,000); max response, negative = inhibition, %; D3R cells, DiscoveRx beta-arrestin luminescence, antagonist mode; stronger effect = lower value; AID 652054; P35462; in the data active = max response below about -50%
Target sequence (P35462 whole entry, looked up): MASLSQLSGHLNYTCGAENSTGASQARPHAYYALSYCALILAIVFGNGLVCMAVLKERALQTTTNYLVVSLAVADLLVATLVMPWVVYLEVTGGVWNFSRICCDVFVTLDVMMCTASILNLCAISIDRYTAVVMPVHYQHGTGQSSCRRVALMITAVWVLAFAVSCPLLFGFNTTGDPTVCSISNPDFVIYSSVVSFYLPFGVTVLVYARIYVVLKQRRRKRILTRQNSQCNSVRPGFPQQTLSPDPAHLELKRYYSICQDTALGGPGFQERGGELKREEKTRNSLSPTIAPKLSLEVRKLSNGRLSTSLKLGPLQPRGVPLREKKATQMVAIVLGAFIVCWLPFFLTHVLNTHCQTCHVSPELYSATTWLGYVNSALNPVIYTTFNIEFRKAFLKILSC
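Cells plated overnight at 1500 cells/well, then exposed to library compounds with dopamine controls for 90 minutes at 37 degrees C. DiscoveRx reagent added for 30–60 minutes at room temperature; luminescence read, quantitative HTS format.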
DRD3 agonist – agonists of human D3 dopamine receptor; P35462; D3R DiscoveRx beta-arrestin cells, luminescence, 90 min; max activation, %; actives 0.58% (n = 410,000); AID 652048; in the data active = max activation above about 30%
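Agonist mode: compounds and dopamine controls were applied to plated cells for 90 min at 37 degrees C after an overnight attachment at 1500 cells/well. Luminescent read-out followed 30 - 60 minutes at room temperature with DiscoveRx detection reagent.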
D1 antagonist – antagonists of human D1 dopamine receptor | HEK293 TREx D1 cells, calcium flux, dopamine EC80; stronger effect = lower value | actives 3.2% (n = 360,000) | AID 504652 | activity change, negative = inhibition, % at 10 µM; in the data active = activity change below about -30%
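Antagonism measured as reduced calcium response to an EC80 dopamine addition following 180 s compound pre-read; cells were inducible HEK293 Trex D1 plated overnight at 30 C, read kinetically at 1 cycle/sec.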
D1 agonist – human D1 receptor agonism; P21728; HEK293 T-REx D1 cells, calcium flux, agonist mode; activation, % at 2 µM; actives 1% (n = 360,000); in the data active = activation above about 30%
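Inducible HEK293 T-REx D1 cells, force-coupled to calcium signalling, were plated at 4000 cells/well with tetracycline and held overnight at 30 C. After no-wash calcium dye loading, compound-evoked calcium rise over 180 s flagged agonists.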
D1 potentiator – enhances dopamine response at the human D1 receptor. P21728. HEK293 TREx D1 cells, calcium flux, dopamine EC20 potentiation. potentiation, % at 10 µM. actives 0.036% (n = 360,000); in the data active = potentiation above about 30%
Hits are given with their value; n = inactive; u = inconclusive; x = not tested or not shown. This is a sample that favours compounds with a hit; in the whole collection about 6% have one here.

SMILES	DRD3 antagonist	DRD3 agonist	D1 antagonist	D1 agonist	D1 potentiator
CN1CCC(N(C)c2nc(-c3ccc([N+](=O)[O-])cc3)nc3ccccc23)CC1	n	n	n	37	n
CC[C@H]1C2C[C@H]3[C@@H]4N(C)c5ccccc5C45C[C@H](C2[C@H]5O)N3[C@@H]1O (some centres not stated)	-55	n	n	n	n
CCCCCCCCCCCCCCCC[N+](C)(C)C	n	n	n	30.9	n
CNC(=S)NC1CC2CCCC(C1)N2CC(C)C (configuration not stated)	n	n	x	x	x
COc1ccc(CNCCc2c(C)[nH]c3ccc(OC(F)(F)F)cc23)c(OC)c1	n	n	-55	99	n
CC(CCc1ccccc1)NC(C)C(O)c1ccc(O)cc1 (configuration not stated)	-70.5	n	n	n	n
CCn1c(O)c(/C=N/NC(=O)c2ccncc2)c(=O)[nH]c1=S	n	n	-31	n	n
CCCCCCCCCC(CC)c1ccc(S(=O)(=O)O)cc1 (configuration not stated)	x	n	x	x	x
O=C(CCn1nc(-c2ccc(Cl)cc2)ccc1=O)N1CCC2(CC1)OCCO2	n	n	n	n	n
CCN(CC)c1ccc(CNCCc2ccc(F)cc2)cc1	n	n	n	63.6	n
COc1cc(OC)c(OC)cc1CNCCc1ccc(OC)c(OC)c1	n	n	n	n	n
COc1ccccc1CN1CCN(Cc2ccc(Cl)cc2)CC1	-95.7	n	n	n	n
Cc1nc2ccccc2c(=O)n1-c1ccccc1Cl	x	n	x	x	x
O=c1[nH]c(=S)n(-c2ccccc2)c(O)c1C=NCc1ccccn1	n	n	-44	n	n
COC(=O)C1=C(c2cccc(OCc3ccccc3)c2)C[C@@H]2CC[C@H]1N2C(=O)NC1CCN(Cc2ccccc2)CC1	-119.9	n	n	n	n
CCOc1ccccc1NC(=O)c1cccn(Cc2ccccc2C)c1=O	x	n	n	n	n
C=CC(=O)NCNC(=O)C=C	-76	n	x	n	n
CCCN(CC#CCOc1ccc(OC)cc1)CCC	-52	n	n	n	n
Oc1cccc[c]1[Hg][Cl]	x	n	x	x	x
COc1ccc(CC2c3cc(OC)c(OC)cc3CCN2C)cc1OC (configuration not stated)	n	n	n	n	n
O=C1NC(=O)N(c2ccc3c(c2)OCO3)C(=O)/C1=C\c1ccc(N2CCCCC2)o1	n	n	n	50	n
COc1ccc(CNCCc2cccc(F)c2)c2ccccc12	x	x	n	37.0	n
Fc1ccc(C(OCCN2CCCC2)c2ccc(F)cc2)cc1	-61.5	n	n	n	n
COc1ccc(CN2CCN(Cc3ccccc3OC)CC2)cc1	u	n	n	n	n
O=C(COc1ccc2ccccc2c1)N1CCN(C2CCN(Cc3ccccc3)CC2)CC1	n	n	-46	n	n
SMILES	DRD3 antagonist	DRD3 agonist	D1 antagonist	D1 agonist	D1 potentiator
C[C@@H]1NCCc2cc(O)c(O)cc21	-74	n	n	n	n
CC12CN3CC(C)(CN(C1)C3c1cccnc1)C2=O (configuration not stated)	n	n	n	n	n
CC(=O)O[C@H]1CC[C@@]2(C)C(=CC[C@@H]3[C@@H]2CC[C@]2(C)C(=O)CC[C@@H]32)C1	u	n	n	n	n
Cc1ccsc1C(=O)C1CCCN(Cc2ccccc2O)C1 (configuration not stated)	-53	n	n	n	n
O=C(Nc1ccccc1Cl)OC1CN2CCC1CC2 (configuration not stated)	n	n	-38	n	n
COC(=O)C1=C(c2cccc(OCc3ccccc3)c2)C[C@@H]2CC[C@H]1N2C(=O)NCCCc1ccccc1	n	n	n	n	n
C=C1C(O)[C@@H]2O[C@]3(CC[C@H](/C=C/C(C)[C@@H]4CC(C)=CC5(O[C@H](C[C@@](C)(O)C(=O)O)CCC5O)O4)O3)CC[C@H]2O[C@@H]1C(O)CC(C)[C@H]1OC2(CCCCO2)CCC1C (some centres not stated)	-131.6	n	x	x	x
CC1=C(O)C(=O)C=C2C1=CC=C1C2(C)CCC2(C)C3CC(C)(C(=O)O)CCC3(C)CCC12C (configuration not stated)	-80.9	n	x	x	x
CN1CN(c2ccccc2)C2(CCN(CCCSc3ccccc3NC(=O)/C=C/c3ccccc3)CC2)C1=O	-107.5	n	x	x	x
CCC1(c2cnc[nH]2)Cc2ccccc2C1	x	n	x	x	x
OC[C@@H](O)[C@H]1O[C@@H]2O[C@H](C(Cl)(Cl)Cl)O[C@@H]2[C@H]1O	x	n	x	x	x
O=C(O)Cn1cc(/C=C2\C(=O)NC(=O)N(Cc3ccco3)C2=O)c2ccccc21	-63.7	n	n	n	n
COc1ccc(NC(C)=O)cc1NC(=O)c1cccn(Cc2ccccc2)c1=O	x	n	n	n	n
O=C(Cc1ccccc1)N1CCN(Cc2ccc([N+](=O)[O-])cc2)CC1	n	n	n	n	n
CSc1ccc(CN2CCN(c3ccccc3C)CC2)cc1	-73.4	n	n	n	n
COc1ccccc1NC(=O)N(Cc1ccc2c(c1)OCO2)C1CCN(Cc2ccccc2)CC1	x	n	n	n	n
O=C(COc1ccccc1)c1cn(Cc2ccccc2)c2ccccc12	u	n	n	30	n
O=C(CCc1nc(C2=CCN(Cc3cccc(Cl)c3)CC2)no1)Nc1ccccc1F	x	n	n	n	n
O=C1CCCCC1CN1CCCCC1 (configuration not stated)	x	n	x	x	x
COc1cc(CNCCc2c[nH]c3ccccc23)cc(OC)c1OC	n	n	x	x	x
Cc1ccccc1N1CCN(Cc2ccc3c(c2)OCO3)CC1	-76	n	n	n	n
CC(Cc1ccc2c(c1)OCO2)NO (configuration not stated)	x	n	x	x	x
Cn1sc(Cl)cc1=O	x	n	x	x	x
CC(C)Sc1nnc([C@@H](N)Cc2ccccc2)o1	n	n	n	75	n
O=C(Cn1nc(-c2ccc(Cl)cc2)ccc1=O)N1CCC2(CC1)OCCO2	n	n	-35	n	n
SMILES	DRD3 antagonist	DRD3 agonist	D1 antagonist	D1 agonist	D1 potentiator
Cc1oc2cc3oc(=O)c(CCC(=O)N4CCCCC4)c(C)c3cc2c1C	x	n	n	n	n
COc1ccc(-c2nc(CN3C(=O)CN=C(c4ccccc4)c4ccccc43)c(C)o2)cc1	x	n	n	n	n
C[C@@H]1[C@H](O)[C@@H](C)/C=C/C=C/CC/C=C/C=C/C=C/C=C/[C@H](O[C@H]2O[C@@H](C)[C@H](O)[C@@H](N)[C@H]2O)CC2O[C@](O)(C[C@@H](O)[C@H](O)CC[C@@H](O)C[C@@H](O)C[C@@H](O)CC(=O)O[C@H]1C)C[C@H](O)[C@H]2C(=O)O	x	n	x	x	x
O=C(Nc1ccc(Br)cc1)c1cc(Br)cc(Br)c1O	x	n	x	x	x
CC1(C)[C@H](C=C(Cl)Cl)[C@H]1C(=O)OCc1c(F)c(F)cc(F)c1F	x	n	x	x	x
Fc1ccc(CN2CCN(c3ccc(Cl)cc3)CC2)cc1	-52	n	n	n	n
COc1cccc(-n2c(/C=C/c3ccccc3O)nc3ccccc3c2=O)c1	x	n	n	n	n
O=C(COc1ccc(Br)cc1)N1CCN(Cc2ccc3c(c2)OCO3)CC1	n	n	-34	n	n
O=[N+]([O-])c1cc(F)c(N2CCCCC2)cc1Br	n	n	n	n	n
N#Cc1cc2c(nc1SCC(=O)Nc1ccc(OC(F)(F)F)cc1)C1CCN2CC1	x	n	n	n	n
